# The source made the active and inactive calls.
# Legend:
# Albumin (Bos taurus) = Albumin (Bos taurus) (UniProt P02769); experiment: compounds binding labelled BSA control protein – biochemical, small-molecule microarray, Alexa647 label, 635/667 nm fluorescence, artefact control for SMM control protein annotation, profiling panel (AID 1118); settings: BSA-A647 binding, fluorescence 635 nm, higher = more signal;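 further: score merges 667 nm emission intensity and signal-to-noise per printed compound spot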
# [1] = probe aXIP binding to arrayed compounds – biochemical, NeuroSMM set, 635/667 nm fluorescence, primary screen (AID 1119); settings: small-molecule microarray, higher = more signal, called active from +8 up or from −8 down;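 further: probe is the protein aXip251-270 applied at 1 µg/mL to compound-printed slides; binding of probe to printed compounds measured as 667 nm fluorescence plus signal to noise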
# [2] = probe aNOTCH3 binding on compound microarray – biochemical, small-molecule microarray, 635/667 nm fluorescence, primary screen (AID 1120); settings: higher = more signal;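 further: probe is a biotin-tagged antibody raised against NOTCH3 rather than NOTCH3 protein; score merges spot fluorescence near 667 nm with spot signal to noise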
# [3] = probe aNOTCH2 binding on compound microarray – biochemical, small-molecule microarray, 635/667 nm fluorescence, primary screen (AID 1121); settings: higher = more signal;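 further: score merges feature fluorescence read at 667 nm with its signal to noise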
# [4] = molecular target: Carbonic anhydrase 2 (Homo sapiens) (UniProt P00918); experiment: compounds binding carbonic anhydrase 2 – biochemical, small-molecule microarray, Alexa647-labelled CAII, profiling panel (AID 1122); settings: CAII-A647 binding fluorescence, higher = more signal
# [5] = COS7 lysate on small-molecule microarray, probe aHis, 635 nm (AID 1123); settings: COS7 cell lysate, fluorescence, higher = more signal;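 further: z-score combines 667nm fluorescence intensity with signal-to-noise per printed compound spot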
# [6] = probe aLAP1 signal on lysate-treated microarray – cell lysate, small-molecule microarray, COS7 lysate, primary screen (AID 1124); settings: probe aLAP1, fluorescence, higher = more signal;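 further: lysate comes from COS7 cells expressing LAP1 and is applied at 0.3 µg/mL; score merges spot fluorescence near 667 nm with signal-to-noise over triplicate slides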
# Sam68 (KHDRBS1) = experiment: compounds binding KHDRBS1 protein – biochemical, small-molecule microarray, 635 nm fluorescence, primary screen (AID 1125); settings: higher = more signal;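 further: score merges 667 nm channel intensity with signal to noise over triplicate slides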
# [7] = test system: Chordin-like protein 2 (CHRDL2); experiment: compounds binding chordin-like 2 – biochemical, small-molecule microarray, 635 nm fluorescence, primary screen (AID 1126); settings: fluorescence 635 nm, higher = more signal;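 further: printed compound slides probed with Chrdl2 protein at 4 µg/mL for 1 h at 4 C; score merges 667 nm emission intensity with signal to noise over three replicate slides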
# [8] = molecular target: Concanavalin-A (Canavalia ensiformis) (UniProt P02866); experiment: compounds binding concanavalin A lectin – biochemical, small-molecule microarray, Alexa647 label, 635 nm, artefact control for SMM control protein annotation, primary screen (AID 1127); settings: ConA-A647 binding fluorescence, higher = more signal;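 further: z combines 667 nm emission intensity with signal-to-noise across three replicate slides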
# [9] = compounds binding Alexa647 anti-His antibody – biochemical, small-molecule microarray, 635 nm fluorescence, artefact control for SMM control protein annotation, primary screen (AID 1128); settings: higher = more signal;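 further: score merges feature fluorescence with signal-to-noise for each printed compound spot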
# [10] = test system: Human papillomavirus type 1a E7 protein (residues 1-88); experiment: HPV1a E7 small-molecule binders, primary screen, biochemical, small-molecule microarray, residues 1-88, 635 nm (AID 1129); settings: small-molecule microarray binding, fluorescence 635 nm; higher = more signal
# [11] = molecular target: Focal adhesion kinase 1 (Homo sapiens) (UniProt Q05397); experiment: PTK2 protein binding on printed compound slides – biochemical, small-molecule microarray, 635/667 nm fluorescence, BSA, DTT, primary screen (AID 1130); settings: 635 nm fluorescence, higher = more signal;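 further: composite of spot emission at 667 nm and signal to noise over triplicate slides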
# [12] = test system: Fibrinogen (Alexa647-labelled); experiment: Alexa647-fibrinogen binding to printed small molecules – biochemical, small-molecule microarray, 635/667 nm fluorescence, artefact control for SMM control-protein annotation, profiling panel (AID 1131); settings: fibrinogen-A647 binding fluorescence, higher = more signal;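 further: z-score merges 667 nm fluorescence with per-spot signal-to-noise over triplicate slides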
# [13] = molecular target: Follistatin (Homo sapiens) (UniProt P19883); experiment: FST protein binding to printed compounds – biochemical, small-molecule microarray, 635/667 nm fluorescence, primary screen (AID 1132); settings: 635 nm fluorescence, higher = more signal
# [14] = molecular target: Fibroblast growth factor 2 (Homo sapiens) (UniProt P09038); experiment: basic fibroblast growth factor binding to printed compounds – biochemical, small-molecule microarray, 635/667 nm fluorescence, primary screen (AID 1133); settings: FGF2, fluorescence 635/667, higher = more signal
# [15] = JC-1 mitochondrial potential readout, lung cancer cells – cell-based, A549, JC-1 fluorescence, basal, 24 h, 100 nL, profiling panel (AID 1138); settings: higher = more signal;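 further: A549 lung adenocarcinoma cells under basal conditions with no added stimulus; test concentration not given here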
# Lefty1 = Lefty1 protein binding to printed compounds – biochemical, small-molecule microarray, 635/667 nm fluorescence, primary screen (AID 1139); settings: fluorescence 635/667, higher = more signal
# [16] = test system: wheat germ agglutinin (Triticum aestivum), Alexa647-labelled; experiment: Alexa647-WGA lectin binding to printed small molecules – biochemical, small-molecule microarray, 635/667 nm fluorescence, artefact control for SMM control-protein annotation, profiling panel (AID 1140); settings: WGA-A647 binding, 635 nm fluorescence, higher = more signal;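 further: score merges 667 nm feature emission with signal to noise over triplicate slides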
# [17] = molecular target: Luciferin 4-monooxygenase (Photinus pyralis) (UniProt P08659); experiment: inhibition of purified Photinus pyralis luciferase – biochemical, luminescence, purified enzyme, 2006 set, primary screen (AID 1141); settings: purified firefly luciferase, SteadyGlo luminescence, 30 min; higher = more signal, called active from +8 up or from −8 down;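 further: cell-free assay with purified firefly luciferase at 100 ng per well in PBS; test concentration not given here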
# Chain of Luciferin 4-monooxygenase (Photinus pyralis) (P08659 whole entry, looked up): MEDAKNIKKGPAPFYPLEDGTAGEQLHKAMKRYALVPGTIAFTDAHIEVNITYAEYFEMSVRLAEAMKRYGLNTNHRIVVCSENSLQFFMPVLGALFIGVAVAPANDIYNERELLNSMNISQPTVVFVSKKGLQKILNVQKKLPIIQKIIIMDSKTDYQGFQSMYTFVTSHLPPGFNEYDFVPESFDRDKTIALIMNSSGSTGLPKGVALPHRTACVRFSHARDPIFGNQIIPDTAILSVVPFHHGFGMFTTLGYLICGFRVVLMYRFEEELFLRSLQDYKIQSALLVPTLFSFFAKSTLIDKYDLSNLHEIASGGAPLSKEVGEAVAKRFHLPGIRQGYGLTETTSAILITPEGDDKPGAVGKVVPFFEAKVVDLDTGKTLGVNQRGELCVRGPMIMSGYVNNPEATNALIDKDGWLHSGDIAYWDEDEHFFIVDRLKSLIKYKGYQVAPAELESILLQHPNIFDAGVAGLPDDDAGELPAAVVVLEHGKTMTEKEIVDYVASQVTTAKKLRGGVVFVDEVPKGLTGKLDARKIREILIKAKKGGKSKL
# Chain of Albumin (Bos taurus) (P02769 whole entry, looked up): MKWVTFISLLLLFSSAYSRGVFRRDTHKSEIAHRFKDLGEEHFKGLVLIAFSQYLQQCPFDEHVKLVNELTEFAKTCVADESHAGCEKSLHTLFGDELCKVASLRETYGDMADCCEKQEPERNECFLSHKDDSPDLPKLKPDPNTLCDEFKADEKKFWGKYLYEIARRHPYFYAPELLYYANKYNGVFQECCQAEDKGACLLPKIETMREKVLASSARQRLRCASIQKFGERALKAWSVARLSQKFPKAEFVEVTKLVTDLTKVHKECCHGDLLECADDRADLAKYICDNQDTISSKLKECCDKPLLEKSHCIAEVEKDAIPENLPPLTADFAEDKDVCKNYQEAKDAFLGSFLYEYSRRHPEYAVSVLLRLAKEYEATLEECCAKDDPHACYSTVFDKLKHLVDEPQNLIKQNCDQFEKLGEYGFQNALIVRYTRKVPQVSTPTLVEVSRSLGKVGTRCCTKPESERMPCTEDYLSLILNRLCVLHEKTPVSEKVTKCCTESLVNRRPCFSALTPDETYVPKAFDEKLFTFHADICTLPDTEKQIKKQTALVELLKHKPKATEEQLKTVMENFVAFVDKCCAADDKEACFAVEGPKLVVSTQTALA
# Chain of Focal adhesion kinase 1 (Homo sapiens) (Q05397 whole entry, looked up): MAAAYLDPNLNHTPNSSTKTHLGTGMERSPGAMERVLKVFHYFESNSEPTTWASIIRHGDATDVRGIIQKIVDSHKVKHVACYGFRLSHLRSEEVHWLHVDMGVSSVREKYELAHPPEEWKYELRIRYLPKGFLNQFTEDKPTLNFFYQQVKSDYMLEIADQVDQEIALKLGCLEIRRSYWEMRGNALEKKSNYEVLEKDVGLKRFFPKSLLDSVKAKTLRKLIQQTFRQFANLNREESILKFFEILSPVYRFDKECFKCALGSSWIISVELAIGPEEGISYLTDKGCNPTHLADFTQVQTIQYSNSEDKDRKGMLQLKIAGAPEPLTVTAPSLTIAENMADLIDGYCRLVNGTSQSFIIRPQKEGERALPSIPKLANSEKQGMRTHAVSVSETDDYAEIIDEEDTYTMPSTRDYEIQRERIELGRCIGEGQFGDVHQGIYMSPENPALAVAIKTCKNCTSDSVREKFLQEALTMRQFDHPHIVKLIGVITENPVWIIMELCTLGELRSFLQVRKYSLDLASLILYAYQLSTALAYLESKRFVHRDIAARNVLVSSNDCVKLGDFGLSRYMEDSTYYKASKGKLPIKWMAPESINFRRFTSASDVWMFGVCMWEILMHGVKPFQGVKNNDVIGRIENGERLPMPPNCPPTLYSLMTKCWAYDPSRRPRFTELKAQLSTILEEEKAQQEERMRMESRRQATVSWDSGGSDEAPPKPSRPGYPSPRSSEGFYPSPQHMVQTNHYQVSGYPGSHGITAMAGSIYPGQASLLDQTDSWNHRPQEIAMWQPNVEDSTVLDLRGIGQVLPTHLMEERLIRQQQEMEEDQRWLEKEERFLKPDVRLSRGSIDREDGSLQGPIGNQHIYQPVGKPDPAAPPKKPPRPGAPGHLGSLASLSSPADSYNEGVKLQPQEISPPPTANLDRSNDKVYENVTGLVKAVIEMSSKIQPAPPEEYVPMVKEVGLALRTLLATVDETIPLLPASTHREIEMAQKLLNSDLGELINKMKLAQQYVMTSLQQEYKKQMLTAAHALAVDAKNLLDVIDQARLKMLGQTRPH
# Chain of Follistatin (Homo sapiens) (P19883 whole entry, looked up): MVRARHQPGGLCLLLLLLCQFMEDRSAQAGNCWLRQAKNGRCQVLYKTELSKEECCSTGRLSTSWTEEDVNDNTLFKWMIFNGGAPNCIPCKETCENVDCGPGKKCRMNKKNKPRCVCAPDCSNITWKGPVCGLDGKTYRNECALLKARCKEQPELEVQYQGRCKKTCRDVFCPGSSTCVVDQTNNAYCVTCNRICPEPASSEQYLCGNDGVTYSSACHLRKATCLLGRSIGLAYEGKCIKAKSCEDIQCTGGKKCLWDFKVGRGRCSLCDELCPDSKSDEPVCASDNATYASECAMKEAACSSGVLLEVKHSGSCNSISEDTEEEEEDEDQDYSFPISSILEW
# Chain of Fibroblast growth factor 2 (Homo sapiens) (P09038 whole entry, looked up): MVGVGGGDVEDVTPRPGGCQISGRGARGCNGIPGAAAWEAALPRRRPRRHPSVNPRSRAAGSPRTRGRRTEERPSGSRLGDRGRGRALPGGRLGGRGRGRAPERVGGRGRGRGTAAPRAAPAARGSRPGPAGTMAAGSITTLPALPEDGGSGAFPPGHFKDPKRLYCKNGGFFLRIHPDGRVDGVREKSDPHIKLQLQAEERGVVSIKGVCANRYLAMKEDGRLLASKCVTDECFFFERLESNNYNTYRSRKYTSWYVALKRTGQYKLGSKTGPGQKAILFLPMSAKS
# Chain of Concanavalin-A (Canavalia ensiformis) (P02866 whole entry, looked up): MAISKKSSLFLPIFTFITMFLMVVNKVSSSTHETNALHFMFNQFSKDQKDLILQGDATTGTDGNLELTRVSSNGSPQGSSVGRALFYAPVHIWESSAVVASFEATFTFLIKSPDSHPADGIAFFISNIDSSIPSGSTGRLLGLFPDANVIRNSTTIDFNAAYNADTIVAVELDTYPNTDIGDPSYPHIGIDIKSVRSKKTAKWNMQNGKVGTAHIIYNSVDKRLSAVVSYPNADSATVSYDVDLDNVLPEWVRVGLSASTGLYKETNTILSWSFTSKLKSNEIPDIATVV
Structure (SMILES),composite z-score (Albumin (Bos taurus)),composite Z-score [1],composite z-score [2],composite z-score [3],composite z-score [4],composite z-score [5],composite z-score [6],composite z-score (Sam68 (KHDRBS1)),composite z-score [7],composite z-score [8],composite z-score [9],composite z-score [10],composite z-score [11],composite z-score [12],composite z-score [13],composite z-score [14],z-score [15],composite z-score (Lefty1),composite z-score [16],z-score [17]
COc1ccc(NC(=O)O[C@H]2[C@H](OC(=O)c3cc4ccccc4[nH]3)[C@@H](OC(=O)c3cc4ccccc4[nH]3)[C@@H](OC)O[C@@H]2CO)cc1,0.144,0.561 (inactive),-0.235,-0.0404,0.541,1.24,0.614,0.156,-0.113,-0.586,1.23,0.359,0.448,0.662,0.752,1.38,0.816,0.194,0.566,-2.09 (inactive)
COCC(=C=CC[C@H](O)c1cccc(OCCO)c1)CCO,0.663,-0.0662 (inactive),-0.0311,-0.166,0.462,1.44,-0.0637,0.431,0.247,-0.042,-0.115,0.0665,-0.0436,-0.535,1.32,0.131,-0.0195,1.48,-0.262,0.415 (inactive)
Cc1ccc(/C=C/C=O)cc1,0.931,0.421 (inactive),-0.217,-0.117,-0.287,0.206,0.127,-0.912,0.24,-0.156,-0.0082,-0.872,-0.0083,0.698,-0.186,-0.245,0.843,-0.709,0.0368,-1.19 (inactive)
COC(=O)[C@@]1(Cc2ccc(OC)cc2)[C@H]2c3cc(C(=O)N4CCCC4)n(Cc4nc5ccccc5[nH]4)c3C[C@H]2CN1C(=O)c1ccccc1,1.08,0.234 (inactive),0.537,0.013,0.78,3.39,1.13,1.32,-0.45,0.174,2.01,1.24,1.64,1.05,0.979,-0.202,1.92,-0.47,1.14,1.53 (inactive)
C=C(CCCC)/C(=C/C[C@H](OC(=O)c1ccncc1)c1ccc(OCCO)cc1)c1cc(C(=O)OC)ccc1OC,-0.0215,0.219 (inactive),0.167,-0.14,0.644,0.774,0.354,0.59,-0.257,0.363,1.07,1.18,0.525,0.438,-0.0021,0.0508,0.313,0.394,0.704,-0.723 (inactive)
C=C(/C(=C/C[C@H](OC(C)=O)c1ccc(OCCO)cc1)c1cc(C(=O)OC)ccc1OC)C(C)C,0.322,0.218 (inactive),0.0562,-0.0666,0.767,1.73,-0.144,1.31,0.305,0.883,1.16,1.08,0.413,0.812,1.13,1.58,1.75,1.55,0.307,-2.33 (inactive)
